# Results published in PubChem BioAssay (NCI).
# About 83,000 compounds went through this panel and 20% of them were active in at least one assay; those are over-represented in the sample as a whole.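 For each line, cells grew in 96-well plates with the test compound present at a single concentration for 48 hours.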 Unmarked numbers belong to inactive results. Active and inactive are the calls of the source. The calls were made as follows: active = growth percent below 10; inactive = the rest.
# Columns and labels:
# Assay in all cases: NCI-60 one-dose screen, 48 h (100 = growth as untreated, 0 = no growth, -100 = all killed)
# Details in all cases: 10 µM unless noted
# [1] = tested on: T-47D breast
# [2] = tested on: BT-549 breast
# [3] = tested on: MDA-MB-435 melanoma
# [4] = tested on: SW-620 colon
# [5] = tested on: MCF7 breast
# [6] = tested on: HCT-116 colon
# [7] = tested on: HCC-2998 colon
# [8] = tested on: KM12 colon
SMILES,growth [1],growth [2],growth [3],growth [4],growth [5],growth [6],growth [7],growth [8]
CC(=O)n1c(/C(C#N)=C/c2ccc(N(C)C)cc2)cc2ccccc21,35.8%,17.7%,2.22% (active),24.6%,20.1%,27.7%,50.5%,31.6%
Cn1cc(-c2csc(-c3cn(CCNC(=O)OC(C)(C)C)c4ccc(F)cc34)n2)c2cccnc21,1.12% (active),65.4%,77.6%,88.4%,47.3%,82.6%,93.5%,52.7%
c1ccc2[nH]c(-c3cc(-c4ccc5c(c4)OCO5)n[nH]3)nc2c1,40%,34.5%,58%,61.3%,59.2%,51.7%,81.2%,28.2%
Cc1ccc(N(CC(=O)Nc2ccc(S(=O)(=O)N3CCC(N4CCCC4)CC3)cc2)S(=O)(=O)c2ccc(Cl)cc2)cc1,-37.2% (active),74.1%,-87.6% (active),-46.8% (active),14.2%,-70.5% (active),-48.9% (active),24.5%
CCC(CC)C(=O)OC(C)COc1ccc(C(C)(C)C)cc1 (stereo not given),113%,109%,105%,106%,101%,90.7%,101%,102%
COc1cccc(-c2nn(-c3ccccc3)cc2-c2ccnc(NCCCNS(=O)(=O)c3ccccc3)c2)c1,-4.99% (active),35.7%,37.4%,46.5%,18.2%,25.7%,19.7%,29.6%
COc1ccc(-c2nc3ncccn3c2-c2nc3ccc(Br)cc3[nH]2)cc1,77.8%,90.4%,68.1%,93.9%,96.7%,83%,97%,84.5%
COC(=O)[C@]12CC[C@@H](C)[C@H](C)[C@@H]1C1=CC[C@@H]3[C@@]4(C)C[C@@H](OC(C)=O)[C@H](O)[C@@](C)(CO)[C@@H]4[C@H](O)C[C@@]3(C)[C@]1(C)CC2,-66.9% (active),-81.5% (active),-96.4% (active),-67.8% (active),-73.5% (active),-65.4% (active),-87.8% (active),-84.2% (active)
C=C(C)[C@@H]1CC[C@]2(C(=O)NNC(=O)c3cccnc3)CC[C@]3(C)[C@H](CC[C@@H]4[C@@]5(C)CCCNC(C)(C)[C@@H]5CC[C@]43C)[C@@H]12,57.6%,82.3%,83.6%,85.7%,59%,45.7%,73.4%,78.4%
COc1ccc(C2c3ccccc3NC(=O)N2C2CCN(C)CC2)c(OC)c1 (stereo not given),100%,107%,72%,101%,78.1%,107%,105%,99.6%
C/C(=N\Nc1cc(C)c2cc(C)ccc2n1)c1ccccn1,-50.4% (active),21.2%,-89.4% (active),-81.3% (active),-76.1% (active),-72.6% (active),-25.9% (active),-46.9% (active)
COc1ccc(-c2cc(-c3cccs3)n(N=O)c(=O)c2C#N)cc1,97.4%,104%,125%,112%,95.8%,105%,112%,109%
COc1ccccc1CNc1nc(N)nc2[nH]c3ccc(O)cc3c12,32.1%,62.8%,-27.6% (active),25.9%,19.2%,31%,67%,22.4%
Cc1cc(C=O)c(C)c2c1[nH]c1ccccc12,101%,89%,116%,101%,85.4%,90.5%,106%,108%
S=c1[nH]nc2ccccn12,106%,110%,108%,105%,94.3%,108%,102%,116%
